Records with an inconclusive call do not appear. Entries that show only a call come without a potency. Activity calls are given as the source filed them. Calls follow the shape of the dose curve; as a rule, active = well fitted inhibition curve with a large enough effect; inconclusive = small, poorly fitted or top-dose-only effect; inactive = flat fitted curve, though single readings scatter.
Potency is read from the fitted curve at half-maximal effect.

The assay is described as follows: CHOP2 Reporter Counterscreen Assay for Inhibitors of Ubiquitin-specific Protease USP2a.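 Also: activated enterokinase alone at 50 pM in a cell-free format rather than USP2a or CHOP2; nearly all actives have a fitted effect of over 55% in size.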 The note with it: purified enterokinase, fluorogenic substrate, 485/531 nm; series mostly up to 38.3 µM. The method in brief: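 Fluorescence (485/531 nm) read 10 min after adding 25nM reporter substrate to 50 pM activated EK preincubated 30 min RT with compound; Tris pH 8.0/CaCl2/CHAPS buffer. Data normalized to buffer-alone inhibition; concentration-response curves fitted.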
In the case of `O=C(NC12CC3CC(CC(C3)C1)C2)C1=COCCO1`, the Potency entry was “inactive”.

With `Cc1ccccc1OCCn1nc(C(=O)O)c2ccccc2c1=O`, the Potency entry was “inactive”. In the case of `COC(=O)CSc1nc2c(c(-c3ccco3)c1C#N)CCCC2`, the Potency result was “inactive”. As to `Cc1ccc(C2=N/C(=C\c3c(C)nn(-c4ccccc4)c3N3CCCC3)C(=O)O2)cc1`, the Potency result was “inactive”. As for `CSCC[C@H](NC(=O)C1CCN(S(=O)(=O)c2ccc(C)cc2)CC1)C(=O)NCc1ccco1`, the Potency entry is “inactive”. Turning to `O=C(OCc1nc2ccccc2[n+]([O-])c1C(=O)c1ccccc1)c1cccs1`, the Potency entry is “inactive”. On to `CC(C)C(C(=O)O)N1C(=O)/C(=C/C=C/c2ccco2)SC1=S` (stereo not given), for which the Potency was 2 µM (active). For `O=C(CCS(=O)(=O)c1ccc(Br)s1)NC1CCCC1`, the Potency entry is “inactive”. `CCOC(=O)C1CCCN(C(=O)c2cc(-c3ccco3)nc3ccccc23)C1` (stereo not given): the Potency is 5.62 µM (active).

On to `Cc1cc(SCC(=O)Nc2ccccc2)nc(C)n1`, for which the Potency entry was “inactive”. `O=C(CSc1nnc(SCc2ccccc2)s1)N/N=C/c1c[nH]c2ccccc12`: the Potency entry was “inactive”.

For `O=C(Nc1nc(-c2ccco2)c(-c2ccco2)s1)c1ccc(F)cc1F`, the Potency is 10 µM (active). Consider `Cn1c2ccccc2c2nnc(SC3CCOC3=O)nc21` (stereo not given), for which the Potency result was “inactive”. Regarding `Cc1ccc(S(=O)(=O)Nc2cc(C)c(O)c(S(=O)(=O)c3ccc(C)cc3)c2)cc1`, the Potency result is “inactive”. The value for `Cc1noc(/C=C/c2ccco2)c1S(=O)(=O)N1CCC(C(=O)N2CCc3ccccc3C2)CC1` was “inactive”; that for `CCCCCCCCCC[N+](C)(C)CC/C=C1/c2ccccc2Sc2ccc(Cl)cc21` was 7.94 µM (active); that for `O=C(Cc1cccs1)Nc1ccc(S(=O)(=O)N2CCCCC2)cc1` was 7.94 µM (active). The value for `Fc1ccc(-c2nnn(Cc3nc4ccccc4s3)n2)cc1` was “inactive”; that for `COc1ccc(/C=C\C(=O)O[C@@H]2C(O)C(O[C@@H]3OC(C)[C@H](O[C@@H]4OCC(O[C@H]5O[C@H](CO)[C@@H](O)C(O)C5O)C(O)C4O)C(O)C3O)[C@H](OC(=O)[C@]34CCC(C)(C)C[C@@H]3C3=CCC5[C@@]6(C)CC(O)C(O[C@@H]7OC(CO)C(O)[C@H](O)[C@H]7O)[C@@](C)(C(=O)O)C6CC[C@@]5(C)[C@]3(CO)CC4)O[C@H]2C)cc1` (stereo not given in full) was “inactive”. For `O=C1CC(c2ccc(Cl)cc2)SC(N(c2ccccc2)c2ccccc2)=N1` (stereo not given), the Potency result was “inactive”. On to `COc1cccc(/C=N/n2c(SC)nnc2-c2ccccc2)c1O`, for which the Potency result is “inactive”.

Consider `C[C@H](CO)N1C[C@H](C)[C@@H](CN(C)S(=O)(=O)c2cn(C)cn2)Oc2ccc(NC(=O)Cn3cnnn3)cc2C1=O`, for which the Potency entry is “inactive”. The value for `Cc1ccc(-c2c(C)n([O-])c3c([n+]2=O)CCC3)o1` was “inactive”. Turning to `Cc1cc(NS(=O)(=O)c2ccc(Nc3nc(-c4ccc(C)c(C)c4)cs3)cc2)no1`, the Potency entry is “inactive”. The value for `COc1ccc(NC(=O)c2cc(-c3ccco3)nc3ccccc23)cc1S(=O)(=O)N1CCOCC1` was 5.62 µM (active); that for `CCOc1ccccc1C(=O)NC1CC2CCCC(C1)N2C1CC1` (stereo not given) was “inactive”; that for `O=C(CSc1ncccc1-c1nc2ccccc2[nH]1)Nc1ccc2c(c1)OCCO2` was “inactive”. As for `FC(F)(F)c1cnc2c(c1)Nc1ccccc1S2`, the Potency entry is “inactive”. The value for `COC(=O)c1cc2sc(Cl)cc2n1Cc1nc(-c2ccccc2)oc1C` was “inactive”; that for `O=C(CSc1nnnn1-c1ccc(F)cc1)c1ccc(O)c(O)c1` was 12.6 µM (active).

`CC(=O)N1CCCc2cc(S(=O)(=O)CCC(=O)N3CCN(c4cccc(C)c4)C(C)C3)ccc21` (stereo not given): the Potency entry was “inactive”. For the compound `CC(C)CC(=O)NC(=S)Nc1nc(-c2ccc(Cl)cc2)cs1`, the Potency result was “inactive”. In the case of `O=C(OCC1OC(n2ncc(=O)[nH]c2=O)C(OC(=O)c2ccccc2)C1OC(=O)c1ccccc1)c1ccccc1` (stereo not given) it was 7.94 µM (active). In the case of `CCNC(=S)N/N=C/c1cn(Cc2ccc(F)cc2)c2ccccc12` it was “inactive”; in that of `CCOc1ccc2[nH]c(=O)c(CN(Cc3nnnn3Cc3ccco3)C3CCCCC3)cc2c1`, “inactive”; in that of `Cc1nn(CC(=O)Nc2cccc(S(N)(=O)=O)c2)c(C)c1[N+](=O)[O-]`, “inactive”.

As for `Cc1ccc(-c2nc(N/N=C/c3ccncc3)c3ccccc3n2)cc1`, the Potency result is “inactive”. As to `C#CCOCCOCCOCCNc1nc(N2CCN(C(=O)CCCCCCCCCCNC(=O)[C@H]([C@@H](C)CC)n3cc(CCCCCN)nn3)CC2)nc(N2CCN(C(=O)CCCCCCCCCCNC(=O)[C@H]([C@@H](C)CC)n3cc(CCCCN=C(N)N)nn3)CC2)n1`, the Potency was 2.24 µM (active). For `Cc1ccc(C)n1-c1cc(S(=O)(=O)N2CCOCC2)ccc1N1CCCC1`, the Potency entry is “inactive”. Consider `O=c1oc2c(CN3CCCCC3)c(O)ccc2c2c1CCCCC2`, for which the Potency entry was “inactive”.

For the origin of these results see PubChem BioAssay AID493169 (National Center for Advancing Translational Sciences (NCATS), 2011).
